Measurements: PubChem BioAssay AID2535 (National Center for Advancing Translational Sciences (NCATS), 2010)
Calls of active or inactive are those of the source. The call rests on the fitted dose curve; in most records, active means well fitted curve in the direction sought with a large enough effect; inconclusive means small, poorly fitted or top-dose-only effect, or effect the other way, or another doubt; inactive means no such curve, though single readings can be large or run the other way.

biological target: Pyruvate kinase PKLR (Homo sapiens) (UniProt P30613); test: Secondary Concentration-Response Assay for Activators of Human Liver Pyruvate Kinase: for Probe SAR; details: purified hPK-L, ATP production, Kinase-Glo luminescence; series mostly up to 58.3 µM
Sequence (P30613 whole entry, looked up): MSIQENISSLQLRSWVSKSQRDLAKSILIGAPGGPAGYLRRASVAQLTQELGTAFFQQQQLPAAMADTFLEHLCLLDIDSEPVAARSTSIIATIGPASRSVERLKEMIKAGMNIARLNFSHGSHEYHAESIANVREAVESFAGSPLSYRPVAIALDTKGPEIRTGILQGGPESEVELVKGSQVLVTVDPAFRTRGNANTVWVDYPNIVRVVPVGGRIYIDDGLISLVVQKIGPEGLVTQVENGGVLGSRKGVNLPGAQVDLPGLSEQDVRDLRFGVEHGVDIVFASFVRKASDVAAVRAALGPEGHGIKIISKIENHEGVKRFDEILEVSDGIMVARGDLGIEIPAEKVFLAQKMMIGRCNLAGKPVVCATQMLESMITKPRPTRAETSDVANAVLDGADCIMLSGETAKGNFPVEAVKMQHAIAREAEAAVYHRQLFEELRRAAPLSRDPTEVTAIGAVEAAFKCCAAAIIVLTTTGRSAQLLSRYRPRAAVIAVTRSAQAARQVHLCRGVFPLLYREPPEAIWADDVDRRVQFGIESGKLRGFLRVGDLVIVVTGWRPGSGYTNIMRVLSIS
Description: NIH Chemical Genomics Center [NCGC]
Matthew G. Vander Heiden, M.D., Ph.D. [Harvard Medical School, 77 Avenue Louis Pasteur, Boston, MA 02115]
Human pyruvate kinase liver (hPK-L) enzyme was supplied as a highly purified (>95% pure) preparation from Harvard Medical School and assayed for its ability to generate ATP from ADP using phosphoenolpyruvate (PEP) as a substrate. ATP generation was detected in a coupled reaction by luciferase-mediated luminescence, an ATP-dependent process. Pyruvate kinase substrates, PEP and ADP, were present in the assay at Km and approximately 10-fold below Km respectively. The enzyme was assayed at an intermediate level of activity to screen for both inhibitors and activators.
NCGC Assay Protocol Summary for L-isoform:
Three uL of substrate mix (at r.t.) in assay buffer (50 mM Imidazole pH7.2, 50 mM KCl, 7 mM MgCl2, 0.01% Tween 20, 0.05% BSA) was dispensed into white solid bottom 1,536 well microtiter plates so that the final concentrations of substrates in the assay were 0.1 mM ADP and 0.5 mM PEP. 23 nL of compound were delivered by a pin tool and 1 uL of enzyme mix (final concentration of 0.1 nM) in assay buffer (4 degree Celsius) was added. Plates were incubated at room temperature for 1 hour. Two uL of detection mix (Kinase-Glo, Promega; at 4 degree Celsius protected from light) was added and luminescence read by a ViewLux (Perkin Elmer) at 1 second exposure/plate. Data were normalized to the uninhibited (row 31). Additionally, a no enzyme and 5-fold enzyme control was dispensed in row 32, split equally between the two conditions.

outcome, inactive:
O=C1c2ccccc2C(=O)N1c1cccc2ncccc12
Cc1cc2c(s1)c1cnn(Cc3ccccc3F)c(=O)c1n2C
O=S1(=O)N=C(Oc2cccc(Cl)c2)c2ccccc21
O=C1c2ccccc2C(=O)N1c1cccnc1
Cc1ccc(NS(=O)(=O)c2cc3c(cc2-c2ccsc2)NC(=O)CO3)cc1C
COc1ccccc1NS(=O)(=O)c1ccc2c(c1)CCC(=O)N2
Cn1c2cc(S(C)=O)sc2c2cnn(Cc3cccc(O)c3)c(=O)c21 (stereo not given)
O=S1(=O)N=C(Oc2ccc(Cl)cc2)c2ccccc21
Cc1ccc(NS(=O)(=O)c2ccc3c(c2)CCCC(=O)N3)cc1C
Cc1ccc(NC(=O)c2ccc3c(c2)CCC(=O)N3)cc1C
Cc1ccc(NS(=O)(=O)c2ccc3c(c2)CCN(C(=O)C(F)(F)F)C3)cc1C
Cc1ccc(N[S+](=O)([O-])c2cc3c(cc2CCc2ccccc2)NC(=O)CO3)cc1C
CN(C)c1cccc(S(=O)(=O)N2CCCN(S(=O)(=O)c3ccc4c(c3)OCCO4)CC2)c1
COc1ccc(N2C(=O)c3ccccc3C2=O)cc1
Cc1ccc2nc(-c3ccc(C)o3)c(Nc3ccc4c(c3)OCO4)n2c1
O=S1(=O)N=C(Oc2ccccc2)c2ccccc21
CC(=O)N1c2ccc(S(=O)(=O)Nc3ccc(C)c(C)c3)cc2CC1C (stereo not given)
Cc1ccc(Cl)cc1NS(=O)(=O)c1cc2c(cc1F)NC(=O)CC2
O=C1CCc2cc(S(=O)(=O)Nc3ccccn3)ccc2N1
Cc1ccc(NS(=O)(=O)c2cc3c(cc2Br)NC(=O)CO3)cc1C
CCNc1cccc(S(=O)(=O)N2CCCN(S(=O)(=O)c3ccc4c(c3)OCCO4)CC2)c1
O=C1c2ccccc2C(=O)N1c1ccc(Cl)cc1
O=C1CCc2cc(S(=O)(=O)Nc3cccc(C(F)(F)F)c3)ccc2N1
COc1cccc(N2C(=O)c3ccccc3C2=O)c1
Cc1ccc(Nc2c(-c3ccc(C)o3)nc3cccc(C)n23)cc1
O=C1c2ccccc2C(=O)N1Cc1ccccn1
Cc1ccc(C)c(OC2=NS(=O)(=O)c3ccccc32)c1
O=C1CCc2cc(S(=O)(=O)Nc3cccc(Oc4ccccc4)c3)ccc2N1
O=C1c2ccccc2C(=O)N1c1ccc2ncccc2c1
O=C1CCc2cc(S(=O)(=O)Nc3cc(F)cc(Cl)c3)c(F)cc2N1
Cc1ccc(NS(=O)(=O)c2cccc(Cl)c2)cc1C
CN(C)c1cccc(S(=O)(=O)N2CCN(S(=O)(=O)c3ccc4c(c3)OCCO4)CC2)c1
Cc1ccccc1OC1=NS(=O)(=O)c2ccccc21
Cc1ccc(NS(=O)(=O)c2ccc(F)cc2)cc1C
O=C1CCc2cc(S(=O)(=O)Nc3cccc(Br)c3)ccc2N1
Cc1ccccc1Nc1c(-c2ccc(Cl)s2)nc2ccccn12
O=C1c2ccccc2C(=O)N1c1noc2ccccc12
O=C1c2ccccc2C(=O)N1c1ccncc1
Cc1ccc(NS(=O)(=O)c2ccc(N3CCCC3=O)cc2)cc1C
CNc1cc2c(cc1S(=O)(=O)Nc1ccc(C)c(C)c1)CCC(=O)N2
